Compound activity from PubChem BioAssay.
ALDH1A1 block: inhibitors of human aldehyde dehydrogenase 1A1. Potency, µM (highest dose often 75.3 µM), inactives show top-dose activity, negative = inhibition, hits mostly inhibitors. 220,000 tested, 7.3% active. Purified ALDH1A1, NADH fluorescence, propionaldehyde substrate. P00352. AID 1030; active = well fitted inhibition curve with a large enough effect, not every such curve was filed as active; inconclusive = small, poorly fitted or top-dose-only effect, or another doubt; inactive = no such curve, though single readings can be large or run the other way;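 also: potency is read from the fitted curve at half-maximal effect; plate controls were no enzyme wells and a reference inhibitor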
GLA spleen mod: inhibitors or activators of human alpha-galactosidase in spleen homogenate | Potency, µM (titrated, usually from 80 µM), for the others: at the top dose activity change, negative = inhibition, hits mostly inhibitors | human spleen homogenate, 4MU-alpha-Gal fluorescence, 40 min | 240,000 tested, 0.008% active;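 also: potency is read from the fitted curve at half-maximal effect; 0% = enzyme with vehicle and -100% = no enzyme basal signal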
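Human spleen homogenate (1 ug) as enzyme source, 4-methylumbelliferyl-alpha-D-galactopyranoside 1 mM final, citrate/phosphate pH 5.0 with 0.01% Tween-20. Compounds 40 min at 37C, NaOH/glycine stop; fluorescence Ex 365/Em 440, Hill-fit AC50.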
HPGD block: inhibitors of human 15-hydroxyprostaglandin dehydrogenase (HPGD); Potency, µM, for the others: at the highest dose activity change, negative = inhibition, hits mostly inhibitors; P15428; purified HPGD, NADH fluorescence kinetic, PGE2 substrate; 150,000 tested, 4.3% active; active = well fitted inhibition curve with a large enough effect, not every such curve was filed as active; inconclusive = small, poorly fitted or top-dose-only effect, or another doubt; inactive = no such curve, though single readings can be large or run the other way; also: potency is read from the fitted curve at half-maximal effect
Target sequence (P15428 whole entry, looked up): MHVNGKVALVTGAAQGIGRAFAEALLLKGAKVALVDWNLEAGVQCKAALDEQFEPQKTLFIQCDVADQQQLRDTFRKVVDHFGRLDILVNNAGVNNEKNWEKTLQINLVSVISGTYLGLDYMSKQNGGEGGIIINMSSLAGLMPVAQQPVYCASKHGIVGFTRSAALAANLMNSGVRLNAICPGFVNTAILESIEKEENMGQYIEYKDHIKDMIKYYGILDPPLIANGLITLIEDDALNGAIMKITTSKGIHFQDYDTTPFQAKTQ
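20 nM HPGD preincubated 15 min at room temperature with compound in 50 mM Tris-HCl pH 8, 0.01% Tween 20. Started with 1 mM NAD+ and 30 uM prostaglandin E2; NADH fluorescence (360/450 nm) read 5 times over 30-s intervals, last minus first.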
12-hLO inh: inhibitors of human 12-lipoxygenase (ALOX12). P18054. purified 12-hLO, xylenol orange hydroperoxide absorbance. Potency, µM (titrated, usually from 57.1 µM), inactives show at the highest dose activity change, negative = inhibition, actives largely listed as inhibitors. 150,000 tested, 0.12% active; also: potency is read from the fitted curve at half-maximal effect; nearly all actives have a fitted effect of over 55% in size
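Lipoxygenase turnover measured by absorbance at 573 and 405 nm after Fe-XO development. Human 12hLO 150 nM, arachidonate 40 uM, pH 7.0 Hepes buffer with detergent; 15 min compound preincubation, 30 min reaction.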
GLA inh pH 4.5: inhibitors of human alpha-galactosidase A at pH 4.5. P06280. purified enzyme, 4-MU-alpha-Gal fluorescence, pH 4.5. activity change, negative = inhibition, % at 105 µM. 230,000 tested, under 10 active;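 also: 0% = full activity with enzyme and -100% = basal without enzyme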
Target sequence (P06280 whole entry, looked up): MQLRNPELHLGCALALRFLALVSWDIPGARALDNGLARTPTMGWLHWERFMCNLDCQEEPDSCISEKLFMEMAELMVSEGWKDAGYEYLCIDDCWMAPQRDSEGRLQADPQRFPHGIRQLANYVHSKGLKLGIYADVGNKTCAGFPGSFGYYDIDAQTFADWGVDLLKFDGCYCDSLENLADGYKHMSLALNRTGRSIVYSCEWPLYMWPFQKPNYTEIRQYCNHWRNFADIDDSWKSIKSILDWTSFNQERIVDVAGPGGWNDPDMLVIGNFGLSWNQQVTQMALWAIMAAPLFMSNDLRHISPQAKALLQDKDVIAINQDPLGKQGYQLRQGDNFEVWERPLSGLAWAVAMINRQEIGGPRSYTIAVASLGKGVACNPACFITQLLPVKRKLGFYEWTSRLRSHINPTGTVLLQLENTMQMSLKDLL
PNC assembly inh: inhibitors of perinucleolar compartment assembly. activity change (PNC), negative = inhibition, % at 10 µM. 140,000 tested, 3.1% active. PC3M PTB-GFP, PNC prevalence imaging, 16 h; active compounds read low;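 active = readout at or below -70, meaning at least 70% loss of cells showing the perinucleolar compartment, a nuclear body marking cancer cells; inconclusive = readout between -30 and a set limit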;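 also: plate controls were DMSO wells for no effect and camptothecin positive control wells for full effect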
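PC3M cells stably expressing PTB-GFP, 750–1000 cells/well, treated 16 h at 37 °C with compound (23 nl of library stock), in duplicate. After paraformaldehyde fixation and Hoechst stain, imaged at 20x; PNC prevalence scored by image analysis.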
* marks the source's active call; other numbers are inactive results; [ ] = remark or other dose. Only some compounds are listed: those with a hit (about 10% of all), similar ones and a draw of the others. Unless noted, calls follow the shape of the dose curve; as a rule, active = well fitted curve in the direction sought with a large enough effect; inconclusive = small, poorly fitted or top-dose-only effect, or another doubt; inactive = no such curve, though single readings can be large; an effect the other way counts as inactive or inconclusive. Unless noted, % is scaled to controls: 0 for no effect and ±100 for the full control effect.

For CCCCC1(C)NC(=O)N(CC(=O)Nc2ccc(S(=O)(=O)N3CCOCC3)cc2)C1=O (configuration not stated) the results were ALDH1A1 block 3.16µM*, GLA spleen mod -0.5%, HPGD block -11.2%, 12-hLO inh -5.6%, GLA inh pH 4.5 -2.6 and PNC assembly inh -87.1*.
COCCN=C1NN=C(c2ccc(C)c([N+](=O)[O-])c2)CS1 was read as ALDH1A1 block inconclusive, GLA spleen mod 7.9% and GLA inh pH 4.5 -4.7.
Screening CCN(CC)C1=CC(=O)OC12CCCCC2 returned ALDH1A1 block 14.1µM*, GLA spleen mod 3.3%, HPGD block 35.5µM*, 12-hLO inh -2.7%, GLA inh pH 4.5 3.1 and PNC assembly inh 23.3.
Screening CSc1nc2ccc(NS(=O)(=O)c3ccc(Cl)s3)cc2s1 returned ALDH1A1 block 39.8µM*, GLA spleen mod 9.0%, HPGD block 25.1µM*, 12-hLO inh -21.8%, GLA inh pH 4.5 0.7 and PNC assembly inh -7.1.
CN(C(=O)COC(=O)c1ccc2c(=O)n3c(nc2c1)CCC3)c1ccccc1 was read as ALDH1A1 block inconclusive, GLA spleen mod -5.5%, HPGD block -25.0%, 12-hLO inh 1.6%, GLA inh pH 4.5 2.6 and PNC assembly inh 2.2.
COc1cc(N=c2ssnc2Cl)cc(OC)c1OC was read as ALDH1A1 block 2.82µM*, GLA spleen mod -1.5%, HPGD block 2.24µM*, 12-hLO inh inconclusive, GLA inh pH 4.5 3.8 and PNC assembly inh inconclusive.
For Cc1ccc(S(=O)(=O)NCCSc2nnnn2-c2cc(C)ccc2C)cc1 the results were ALDH1A1 block 0.891µM*, GLA spleen mod -11.3%, HPGD block -4.8%, 12-hLO inh -26.1%, GLA inh pH 4.5 -2.0 and PNC assembly inh -21.4.
`O=C(Cc1coc2ccc3ccccc3c12)N1CCCC1` gave ALDH1A1 block inconclusive, GLA spleen mod 3.0%, HPGD block 12.6µM*, 12-hLO inh 1.4%, GLA inh pH 4.5 -4.0 and PNC assembly inh 2.6.
For O=c1cc(CSc2nnc(-c3ccco3)o2)c2ccccc2[nH]1 the results were ALDH1A1 block -2.5%, GLA spleen mod 2.0%, HPGD block 20µM*, 12-hLO inh 0.5%, GLA inh pH 4.5 -7.1 and PNC assembly inh 24.6.
`CNc1ncnc2c1ncn2[C@@H]1O[C@H](COP(=O)(O)O)[C@@H](O)[C@H]1O` gave ALDH1A1 block 2.7% and GLA spleen mod 8.3%.
For Cc1c(Cl)cccc1NC(=S)NCc1ccco1 the results were GLA spleen mod 8.7% and GLA inh pH 4.5 -1.9.
`Oc1ccc(Br)cc1-c1cc(-c2ccco2)[nH]n1` gave ALDH1A1 block -3.8%, GLA spleen mod 0.4%, HPGD block inconclusive, 12-hLO inh -28.8%, GLA inh pH 4.5 -18.4 and PNC assembly inh 9.0.
O=C(CN1C(=O)C(=O)c2ccccc21)NC1CCCCC1 was read as ALDH1A1 block 0.891µM*, GLA spleen mod 6.3%, HPGD block -6.2%, 12-hLO inh -0.7%, GLA inh pH 4.5 -4.5 and PNC assembly inh 35.2.
O=C(O)c1ccc2c(=O)n(-c3ccccc3)c(=S)[nH]c2c1 was read as GLA spleen mod 9.4% and GLA inh pH 4.5 11.8.
`Fc1ccc(Nc2ncnc3ccc(-c4ccoc4)cc23)cc1` gave ALDH1A1 block inconclusive and GLA spleen mod -10.4%.
Screening CN(Cc1ccc(Cl)cc1)C(=O)CCl returned ALDH1A1 block 0.501µM*, GLA spleen mod -3.7% and GLA inh pH 4.5 6.6.
Screening CN1CCCN(C)C1c1cc([N+](=O)[O-])ccc1O returned ALDH1A1 block 11.7%[13.5 µM], HPGD block -9.3% and 12-hLO inh -0.3%[11.4 µM].
For COc1ccc(NC(=O)CC2Sc3ncnn3C2=O)cc1 (configuration not stated) the results were ALDH1A1 block 0.398µM*, GLA spleen mod -4.0%, HPGD block 7.94µM*, 12-hLO inh -2.3%, GLA inh pH 4.5 5.4 and PNC assembly inh 24.3.
Screening CCOc1cc(/C=C(\C#N)C(N)=O)ccc1OS(=O)(=O)c1ccccc1 returned ALDH1A1 block 12.6µM*, GLA spleen mod -3.6%, HPGD block -23.7%, 12-hLO inh -10.4%, GLA inh pH 4.5 1.3 and PNC assembly inh -11.9.
Screening CCc1nnc(SCC(=O)NC2CCCC2)nc1CC returned ALDH1A1 block 11.8%, GLA spleen mod -5.0%, HPGD block 15.8µM*, 12-hLO inh 1.5%, GLA inh pH 4.5 0.7 and PNC assembly inh -23.9.
Screening O=C(CCC1CCCCC1)Nc1ccc(C(=O)c2ccncc2)cc1 returned ALDH1A1 block inconclusive, GLA spleen mod 7.9% and GLA inh pH 4.5 -5.9.
`CCOc1ccc(N(CC(=O)NCC2CCCO2)S(=O)(=O)c2ccc(SC)cc2)cc1` (configuration not stated) gave ALDH1A1 block 3.98µM*, GLA spleen mod -2.7%, HPGD block -6.4%, 12-hLO inh -13.3%, GLA inh pH 4.5 1.1 and PNC assembly inh inconclusive.
`CCOc1cc(C=O)cc(Cl)c1OCC(N)=O` gave ALDH1A1 block 7.08µM*, GLA spleen mod -11.8% and GLA inh pH 4.5 -0.9.
O=C(O)c1ccc(-n2cccn2)nc1 was read as ALDH1A1 block -1.6%, GLA spleen mod -2.6% and GLA inh pH 4.5 -5.5.
For O=C(c1ccco1)N1CCN(C(=O)c2cnn3c2NC(c2cccs2)CC3C(F)(F)F)CC1 (configuration not stated) the results were ALDH1A1 block -1.0%, GLA spleen mod -9.2%, HPGD block -3.5%, 12-hLO inh -3.4%, GLA inh pH 4.5 -3.3 and PNC assembly inh 3.0.
Fc1ccccc1Nc1nc2c(s1)CCc1ccccc1-2 was read as ALDH1A1 block 5.0%, GLA spleen mod 7.2%, HPGD block 22.4µM*, 12-hLO inh inconclusive, GLA inh pH 4.5 3.5 and PNC assembly inh -22.7.
`Cc1ccc(C(=O)N2CCCCC2C(=O)O)o1` (configuration not stated) gave ALDH1A1 block 5.1%, GLA spleen mod 0.1% and GLA inh pH 4.5 -1.8.
C[N+](C)(C)CCO was read as ALDH1A1 block -4.5%, GLA spleen mod -12.9%, HPGD block -12.8%, 12-hLO inh -8.8% and GLA inh pH 4.5 0.2.
